# USP17 block – inhibitors of human USP17 deubiquitinase; Ubiquitin carboxyl-terminal hydrolase 17-like protein 5 (Homo sapiens), A8MUK1; purified USP17, Ub-rhodamine cleavage fluorescence, 3 h; inhibition, % at 50 µM; 47,000 tested, 6.5% active; AID 1645855, 2021
# USP28 inh – inhibitors of human USP28 deubiquitinase; Ubiquitin carboxyl-terminal hydrolase 28 (Homo sapiens), Q96RU2; purified USP28, Ub-rhodamine cleavage fluorescence, 30 min; inhibition, % at 25 µM; 47,000 tested, 3% active; AID 1645857, 2021
# Target sequence (Q96RU2 whole entry, looked up): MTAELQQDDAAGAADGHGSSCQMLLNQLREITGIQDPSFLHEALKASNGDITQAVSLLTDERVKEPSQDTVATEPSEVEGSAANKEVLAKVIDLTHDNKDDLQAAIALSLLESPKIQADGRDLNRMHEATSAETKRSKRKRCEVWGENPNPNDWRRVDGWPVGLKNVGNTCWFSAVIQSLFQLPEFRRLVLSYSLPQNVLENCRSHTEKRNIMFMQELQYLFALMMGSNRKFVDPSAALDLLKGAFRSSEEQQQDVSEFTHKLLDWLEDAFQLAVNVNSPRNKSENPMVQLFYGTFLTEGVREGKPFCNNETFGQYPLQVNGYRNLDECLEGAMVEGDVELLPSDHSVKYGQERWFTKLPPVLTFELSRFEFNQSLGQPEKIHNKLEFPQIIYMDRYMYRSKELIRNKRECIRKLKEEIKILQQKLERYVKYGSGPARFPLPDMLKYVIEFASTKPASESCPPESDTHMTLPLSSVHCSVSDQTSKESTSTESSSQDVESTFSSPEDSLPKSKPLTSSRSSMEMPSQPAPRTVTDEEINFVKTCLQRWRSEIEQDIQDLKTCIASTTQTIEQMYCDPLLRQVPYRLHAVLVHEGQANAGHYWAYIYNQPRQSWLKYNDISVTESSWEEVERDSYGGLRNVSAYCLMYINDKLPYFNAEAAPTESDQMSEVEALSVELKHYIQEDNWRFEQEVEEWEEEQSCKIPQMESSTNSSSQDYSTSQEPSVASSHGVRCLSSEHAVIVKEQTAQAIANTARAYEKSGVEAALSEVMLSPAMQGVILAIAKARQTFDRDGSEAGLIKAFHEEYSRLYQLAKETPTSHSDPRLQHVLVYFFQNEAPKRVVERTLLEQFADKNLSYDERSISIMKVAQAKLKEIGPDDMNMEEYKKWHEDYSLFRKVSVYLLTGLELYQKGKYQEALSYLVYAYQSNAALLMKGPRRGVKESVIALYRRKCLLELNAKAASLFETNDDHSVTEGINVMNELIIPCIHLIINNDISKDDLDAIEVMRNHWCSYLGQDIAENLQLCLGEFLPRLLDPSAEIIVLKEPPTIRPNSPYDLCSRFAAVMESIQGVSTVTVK
# USP30 inh – inhibitors of human USP30 deubiquitinase; Ubiquitin carboxyl-terminal hydrolase 30 (Homo sapiens), Q70CQ3; purified USP30, Ub-rhodamine cleavage fluorescence; inhibition, % at 25 µM; 47,000 tested, 5.3% active; AID 1645860, 2021
# A number is an active result; n = inactive; x = no result shown. Sampled rows, rich in hits. Any-hit rate of the full collection: about 11%. No stated cut-off is given here; in the data, active means inhibition above about 30%; inactive means the rest.
SMILES,USP17 block,USP28 inh,USP30 inh
O=C(NC1CCN(c2cc(-c3ccc(F)cc3)[nH]n2)C1)c1ccncc1 (centres undefined),n,n,n
Cc1noc(-c2ccnc(-n3ncc(C(=O)N4CCCC(C)C4)c3C)c2)n1 (centres undefined),n,n,n
O=C(CNc1cc(S(=O)(=O)N2CCCCC2)ccc1N1CCCCC1)NCc1ccccc1,n,n,n
Cc1c(NC(=O)Cc2cc(Cl)c3c(c2)OCCO3)cccc1-n1cnnn1,n,n,n
COc1ccccc1NC(=O)Cn1c(N2CCOCC2)nc2cc(C)n(C)c2c1=O,n,n,n
CC(NC(=O)C1CCCC1)c1nc(-c2cccnc2)n[nH]1 (centres undefined),n,n,n
O=C(Nc1ccc(Cl)cc1)Nc1cccn2ncnc12,n,39,52
O=C(O)CSc1nnc(-c2ccccn2)n1Cc1ccco1,n,n,n
O=C(NC1CCN(c2ncccn2)CC1)c1ccc(F)cc1F,n,n,n
O=C(NCC1CCCO1)c1ncn2c1CNS(=O)(=O)c1ccccc1-2 (centres undefined),n,n,n
O=S(=O)(c1cc(F)cc(F)c1)N1CCc2nc3ccccc3n2CC1,n,n,n
CCOC(=O)CC(NC(=O)c1cc2cc(OC)ccc2oc1=O)c1ccc(C)cc1 (centres undefined),n,n,n
CCC(C(=O)Nc1ccc(C)cc1C)n1c(C)nc2onc(C)c2c1=O (centres undefined),31,n,38
CC(=O)c1cccc(NC(=O)C(C)Nc2nc(Nc3cc(C)cc(C)c3)nc(Nc3cc(C)cc(C)c3)n2)c1 (centres undefined),n,n,n
Cc1noc(C)c1CC(=O)Nc1cccn2nc(C3CC3)nc12,n,n,n
O=C(COc1ccc(Cl)cc1Cl)NCCCc1ccccc1,n,n,32.4
c1ccc(CCNc2nn3c(-c4cccnc4)cnc3s2)nc1,n,n,n
O=C(Nc1ccccc1)C1COc2ccccc2C1 (centres undefined),32,n,n
O=C(Cn1cc(S(=O)(=O)Cc2c(F)cccc2Cl)c2ccccc21)N1CCCCCC1,n,n,n
COc1ccc(C(=O)Nc2ccccc2)cc1S(=O)(=O)N1CCCC1,n,n,n
O=C(Cc1ccccn1)N1CCC(c2nc3ccccc3cc2C(=O)N2CCCC2)CC1,n,n,n
COc1ccccc1CNC(=O)c1ccccc1-c1ccccc1,n,n,n
Nc1ccccc1SC(CC(=O)c1ccc(Cl)cc1)c1ccsc1 (centres undefined),53,n,n
CNC(=O)c1sc2nccnc2c1C1CCN(C(=O)c2ccncc2)CC1,n,n,n
Cc1ccc2c(c1)[nH]c1c(N3CCc4ccccc4C3)ncnc12,42.9,n,n
SMILES,USP17 block,USP28 inh,USP30 inh
Clc1ccccc1-n1cc(-c2ccccc2)c2c(N3CCOCC3)ncnc21,n,n,n
CCc1noc(C)c1C(=O)N1CCCCC1c1ccn2nc(C)cc2n1 (centres undefined),n,n,n
O=C(Nc1ccccn1)c1noc2c1CCc1sccc1-2,37,n,n
Cc1ccc2nc(N(CCCN(C)C)C(=O)COc3ccccc3)sc2c1,36,n,41
Cc1ccc(-c2nc(C(N)=O)c3[nH]c(=O)n(CCc4ccccc4)c3n2)o1,n,n,n
CC(C)CCn1c(=O)c2sccc2n2c(=O)[nH]nc12,n,n,n
Cc1nnc(SC(C)C(=O)Nc2ccc3[nH]c(=O)[nH]c3c2)n1Cc1ccccc1 (centres undefined),n,n,n
O=c1cc(-c2ccc(F)cc2)oc2ccc(F)cc12,31,n,n
COc1ccccc1C(=O)NCC(c1ccco1)N1CCCC1 (centres undefined),n,n,n
Cc1cc(C)n(-c2ccc(C(=O)Nc3nc4c(s3)CN(C)CC4)cc2)n1,n,n,n
CS(=O)(=O)N1CC[C@H]2O[C@@H](C(=O)NCc3cccnc3)CC[C@H]21,n,n,n
Cc1c(C)n2c(SCC(=O)Nc3cccc(Cl)c3)nnc2[nH]c1=O,n,n,n
CCCCCCNc1ncnc2c1sc1nc(N3CCCC3)c3c(c12)CC(C)(C)OC3,n,n,n
COc1cc2oc(C)cc(=O)c2c(O)c1CO,n,n,n
CC1CCN(c2ccc3nnc(CCC(=O)NCCN4CCOCC4)n3n2)CC1,n,n,n
Cc1cccc(CNC(=O)c2cnc3sc4c(n3c2=O)CCCC4)c1,n,n,36.9
COc1ccc(C2C3CCCCC3(O)CCN2C(=O)/C=C/c2ccccc2)c(OC)c1 (centres undefined),n,n,n
Cc1ccc(NC(=O)CSc2cc(N3CCCCC3)ncn2)cc1F,n,n,31
CC(=O)c1ccc(NC(=O)c2cnn3c4c(cnc23)CCCCC4)cc1,n,n,n
c1ccc(-c2cc(Nc3c4c(nc5ccccc35)CCCC4)n[nH]2)cc1,44,n,n

# High-throughput results deposited in PubChem BioAssay by Buhrlage Lab, Dana-Farber Cancer Institute and Novartis Institutes for BioMedical Research (Cambridge, Mass).
